Laboratory results taken from ChEMBL document CHEMBL3988442, “University of Dundee, Small-Polar-MMV Screening Library” (2021).
Hit rate of the full screen: of about 48,000 compounds, about 13,000 (27%) showed an effect of 50% or more. The list shows a part of the results.

tested on: Wolbachia pipientis; test: Anti-Wolbachia Cell-Based Screen; format: functional; set-up: scale not given: in the data most compounds retested in dose-response had high values; conditions: 5 µM

| SMILES | Percent Effect [%] |
| --- | --- |
| CC(C)(C)c1coc([C@@H]2COCCN2CC2CC2)n1 | -8.42 |
| CCOc1ccc(CN2C(=O)CC3(CCCC3)C2=O)nc1 | -27.44 |
| O=C(CCN1C(=O)CCC1=O)Nc1ccc(OCC(F)(F)F)nc1 | -54.38 |
| Clc1cc(Cl)cc(CN2CCC(NCc3cc[nH]n3)CC2)c1 | 16.8 |
| CCCNC(=O)CN1CCN(Cc2csc(C(C)(C)C)n2)CC1 | -11.65 |
| CNS(=O)(=O)c1ccccc1N1CCN(C(C)C(N)=O)CC1 (stereo unspecified) | -9.322 |
| Cc1ccc(C)c(C(NC(=O)C(C)(C)C)c2cccnc2)c1 (stereo unspecified) | 4.189 |
| Cc1csc2c(C3CCCN(C(=O)CCn4cncn4)C3)nc(C)n12 (stereo unspecified) | 98.48 |
| CN(C)C(C(=O)N1CCN(C(=O)c2ccc[nH]2)CC1)c1ccc(F)cc1 (stereo unspecified) | 1.074 |
| CCOc1ccc(Cl)c(C(=O)N2CCN(c3ncccn3)CC2)n1 | 79.36 |
| Cn1ccnc1CN1CCC(c2ccnc(-c3cccc(O)c3)c2)C1 (stereo unspecified) | 8.376 |
| CC(=O)N1CCN(c2ccnc(C)n2)CC(COc2ccccc2)C1 (stereo unspecified) | 112.4 |
| Cn1c(C(=O)NS(C)(=O)=O)ccc1-c1ccccc1 | -9.851 |
| COc1c(C(=O)NC(C)CC(=O)c2cccs2)c(C)nn1C (stereo unspecified) | 88.78 |
| CC(C)C(=O)NC(Cc1cc(N(C)C)nc(C2CC2)n1)c1ccccc1 (stereo unspecified) | 86.08 |
| CCC(C)N(Cc1ccncc1)Cc1ccc(-n2cccn2)cc1 (stereo unspecified) | -9.551 |
| O=C(CCc1ccc2c(c1)OCO2)Nc1cccnc1-n1cncn1 | 6.275 |
| CC(C)(C)C(=O)N1CCN(C(=O)Nc2cnn(CC(F)F)c2)CC1 | 14.61 |
| CC(=O)Nc1ccc(CN2CCc3[nH]cnc3C2c2nccn2C)cc1 (stereo unspecified) | 16.2 |
| CCN1CCN(c2ncc(-c3cc(C)no3)c(-c3ccco3)n2)CC1 | 110.6 |
| CC(=O)CC(C)(C)NC(=O)CCN(C)Cc1ccc(Cl)s1 | 13.53 |
| O=C(NCc1cn2c(n1)CN(CC1CCOCC1)CC2)C1CCC1.O=C(O)C(F)(F)F | -3.322 |
| CCCNC(=O)C(C)N1CCC(C(=O)Nc2cnn(CC)c2)CC1 (stereo unspecified) | 103.7 |
| COC1CCN(Cc2csc(C(C)C)n2)CC1 | -2.369 |
| CC(C)(C)c1nnc(CN2CCC(c3cc4ccccc4[nH]3)CC2)o1 | 4.334 |
| CCn1cnnc1CNC(=O)N1CCCN(C(C)=O)CC1 | -5.792 |

| SMILES | Percent Effect [%] |
| --- | --- |
| COc1ccnc(CNc2cc(C3CC3)ncn2)c1 | -5.331 |
| CCOCC(=O)N1CCC(Oc2ccc(Cl)cn2)CC1 | -5.53 |
| Cc1csc(N2CCN(C(=O)CCc3nccs3)CC2)n1 | 0.8841 |
| COc1ccccc1C(=O)N1CCN(C(=O)CCCc2cn[nH]c2)CC1 | 9.231 |
| CCCn1cnnc1CNC(=O)C1COc2c(cccc2OC)C1 (stereo unspecified) | -10.56 |
| CCc1ccc(CNC[C@H]2C[C@@H](CO)N(C)[C@H]2c2ccccc2F)o1 | -16.71 |
| Cl.Clc1ccc(-c2ccc(C3CNCCO3)nc2)cc1 (stereo unspecified) | 122.6 |
| CCOCCn1c(=O)[nH]c2cc(C(=O)N(C)CCc3cn[nH]c3)ccc21 | -12.36 |
| CN(C)c1nc(N2CCCC2)nc2c1CCN(C(=O)c1ccoc1)CC2 | -4.722 |
| COc1ccc(-c2nc(CN3CC(n4cc(C)cn4)C3)no2)cc1 | 7.343 |
| CS(=O)(=O)N1C[C@@H](F)[C@@H](OCc2nc3ccccc3o2)C1 | 18.73 |
| COc1ccc(OC)c(NC(=O)N2CCCC2c2ccco2)c1 (stereo unspecified) | -3.414 |
| CC(Nc1ncnc2c1CCNC2)c1ccc(C(C)(C)C)cc1 (stereo unspecified) | 30.56 |
| Cc1cccc(CNC[C@H]2Cn3ccnc3CO2)n1 | -11.54 |
| COc1cc(C(C)=O)ccc1OCC(=O)N(Cc1ccsc1)C1CC1 | -7.993 |
| Cc1nn(C)c(C)c1C1CCCN1CC(=O)Nc1ccncc1 (stereo unspecified) | 1.396 |
| O=C(NC1CC1)N1Cc2[nH]nc(COc3cccnc3)c2C1.O=C(O)C(F)(F)F | -0.5105 |
| Cc1nccn1CCC1CCCCN1Cc1cccc(CCN)c1 (stereo unspecified) | -7.51 |
| CCN(C(=O)Cc1ccc(NCc2nccn2C)cc1)c1ccccc1 | -5.228 |
| COc1ccnc(NCc2ccccc2Cn2cccn2)n1 | 13.47 |
| CC(=O)c1ccc(OCC(C)O)cc1O (stereo unspecified) | 100.7 |
| CCOc1ccccc1-n1c(C2CC2)n[nH]c1=O | 101.4 |
| Cl.Cl.Cl.O[C@@H]1C[C@@](CNCc2ccccn2)(COc2cccnc2)C[C@@H]1O | -17.47 |
| CCC(CO)N(Cc1ccco1)Cc1c(C)nn(C)c1Cl (stereo unspecified) | 113.8 |
| COc1ccc(CC(C)(O)CNC(=O)c2cccs2)cc1 (stereo unspecified) | 9.514 |
| Cc1nn(C)c(Cl)c1CNCc1cccnc1N1CCCCC1.Cl | 128.1 |

| SMILES | Percent Effect [%] |
| --- | --- |
| CC(C)c1ncncc1C(=O)N1CCN(Cc2ccsc2)CC1 | 100.4 |
| Cc1nc(CN2CCCN(C(=O)c3c(C)noc3C)CC2)cs1 | 14.06 |
| CC(=O)N1CCCC1c1cccc(Cc2ccccc2Cl)n1 (stereo unspecified) | 110.5 |
| N#Cc1ccc(SCCC(=O)Nc2ccc(CC(N)=O)cc2)cc1 | -23.76 |
| Cc1cc2cccc(C(=O)N3CC[C@](C)(O)[C@H](C)C3)c2o1 | 15.88 |
| CC(C)(C)OC(=O)N[C@H]1CCN(C(=O)c2cc(Cl)c[nH]2)C1 | -15.92 |
| Fc1ccc(-c2ccc(CNC3CCc4ncnn4C3)o2)cc1 (stereo unspecified) | -0.7899 |
| Cn1cccc1C(=O)N1CCC2(CCN2c2ncccn2)C1.O=C(O)C(F)(F)F (stereo unspecified) | 93.48 |
| CCc1ccc2occ(CC(=O)N3CCC4(CCCN(C)C4=O)C3)c2c1 (stereo unspecified) | -37.19 |
| Cc1ccc(N2CCCC3(CCN(C(=O)NC4CCCC4)C3)C2)nn1 (stereo unspecified) | 1.477 |
| Cn1ccnc1CN1CCC2(CC1)CC(Oc1cccnc1)C2.O=C(O)C(F)(F)F.O=C(O)C(F)(F)F | -13.8 |
| Cc1nc(C)c(C(=O)N2Cc3ccccc3OCC2Cn2ccnc2)o1 (stereo unspecified) | -31.31 |
| CCOc1ccc(C(F)(F)F)cc1NCc1nc(C)c(C)o1 | -3.649 |
| COc1ccc(CN2C[C@@H]3CN(S(=O)(=O)C4CC4)C[C@@H]3C2=O)cc1 | -20.01 |
| CC(C)CN1C[C@H]2N(c3ncccn3)CCC[C@@]2(C(=O)NCC2CC2)C1 | 98.73 |
| O=C(CCc1cc2n(n1)CCCN(CCc1ccccc1)C2)NC1CC1 | 113.2 |
| CN(Cc1cccs1)C(=O)CN1CCCC(Cn2cncn2)C1 (stereo unspecified) | 104.7 |
| N#Cc1cc(NC(=O)c2ccccn2)ccc1N1CCC(O)CC1 | -12.43 |
| CN(C)C(=O)Cn1cc(C#N)c(=O)c2cc(Br)ccc21 | -22.43 |
| O=C(C1CC2(CCNCC2)CN1)N1CCN(c2cccc(Cl)c2Cl)CC1 (stereo unspecified) | 3.67 |
| CCc1nnc(CNC(=O)CCCN2CCCCC2)s1 | -1.719 |
| O=C(NCCNc1cc(N2CCCC2)cnn1)Nc1ccccc1F | 106.6 |
| O=C(C1CCOCC1)N1CC[C@H]2C[C@@H](c3ccncn3)O[C@@H]2C1 | -5.284 |
| Cc1ccc(-c2nnc(CN3CC(n4cc(C)cn4)C3)o2)cc1 | 13.03 |
| CC(C)(C)c1coc([C@@H]2COCCN2Cc2c[nH]c3ccccc23)n1 | -5.354 |
| CCc1ncncc1C(=O)N1CCN(Cc2cscn2)CC1 | 108.1 |

| SMILES | Percent Effect [%] |
| --- | --- |
| Cc1ccc(CN2C[C@H](OCCN(C)C)[C@H]3COC[C@H]32)o1.O=C(O)C(F)(F)F.O=C(O)C(F)(F)F | 118.1 |
| Cc1nn(C)cc1C(C)Nc1ncc(C(N)=O)cc1Cl (stereo unspecified) | -11.95 |
| CCC(=O)N1CCC(c2nc3ccc(NC(C)C)cn3n2)CC1 | -7.587 |
| COc1ccc(CN(Cc2cn(C)nc2C)CC2CCCO2)c(OC)c1 (stereo unspecified) | 138 |
| CC[C@H](C)[C@H](N)C(=O)Nc1nc(-c2cnc(N3CCOCC3)nc2)cs1 | 101.5 |
| O=C(O)C(F)(F)F.c1ccc(CN2CCCn3nnc(Cn4cccc4)c3C2)nc1 | -7.39 |
| Cc1cc(C)n(CCCN(C)C(=O)C2COc3ccccc3C2)n1 (stereo unspecified) | -47.38 |
| Cc1cnn(CC2CCCCN2C(=O)c2nccnc2N)c1 (stereo unspecified) | 123.3 |
| CS(=O)(=O)CCS(=O)(=O)Cc1cc(Cl)c2c(c1)OCCCO2 | -7.786 |
| COCC(=O)N1CCC2(CCC(C(=O)N3CCCC3)O2)CC1 (stereo unspecified) | -11.51 |
| CS(=O)(=O)NCCC(=O)NCc1cccnc1-n1cnc2ccccc21 | 11.61 |
| CN(CCc1ccccn1)C(=O)Nc1cc(C(F)(F)F)c[nH]c1=O | 14.36 |
| CN(Cc1cc(C2CC2)on1)C(=O)C(c1cccnc1)N1CCCC1 (stereo unspecified) | -7.414 |
| O=C(Nc1ccc(F)c(-n2cccc2)c1)NC1(CCO)CCOCC1 | 29.93 |
| O=C(c1ccc(O)nc1)N1CCc2ccc(O)cc2C1 | -1.234 |
| Cc1cccc(-c2nnc(C(C)N3CCn4c(C)nnc4C3)o2)c1 (stereo unspecified) | 3.143 |
| O=C(O)C(F)(F)F.c1csc(CN2CCCn3nnc(COCC4CC4)c3C2)n1 | 3.459 |
| CN(Cc1nc2ccsc2c(=O)[nH]1)CC1CCCCC1 | -1.437 |
| COCCNC(=O)[C@H]1C[C@@H]2CCN(c3ncccn3)C[C@@H]2O1 | 107.5 |
| COc1cc(C)cc(C(C(=O)O)N2CCN(C3CCCC3)CC2)c1OC (stereo unspecified) | -14.27 |
| N#Cc1cccc(CNCCNC(=O)Cc2cccc(F)c2)c1 | 98.51 |
| COC(=O)C1CN(CC(=O)Nc2cc(F)ccc2F)c2ccccc21 (stereo unspecified) | 6.543 |
| Cc1ccc(-c2ncc(CN3CCN(S(N)(=O)=O)CC3)s2)o1 | 2.671 |
